# Test results as given in PubChem BioAssay (NCI).
# Compounds without any hit were thinned out: in the full panel of roughly 83,000, 20% have a hit.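 Cell lines were cultured in 96-well plates, exposed to a single compound concentration, and assessed for percent growth 48 hours later.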 Calls of active or inactive are those of the source. The calls were made as follows: active = growth percent below 10; inactive = the rest.
# Tested on: SR leukemia
# Assay: NCI-60 one-dose screen, 48 h (100 = growth as untreated, 0 = no growth, -100 = all killed)
# Settings: 10 µM
row,Compound,growth
1,CCN(CC)CCNc1ccc(CO)c2oc3cc(Cl)ccc3c(=O)c12,50.1% (inactive)
2,O=C(O)C(SC(C(=O)O)c1ccccc1)c1ccccc1 (stereo not given),101% (inactive)
3,COc1ccc(-c2nc3ccccn3c2-c2nnc(-c3cc(OC)c(OC)c(OC)c3)o2)cc1,37.7% (inactive)
4,N#Cc1c(C#N)c(SSc2c(C#N)c(C#N)c(N)n2-c2ccccc2)n(-c2ccccc2)c1N,106% (inactive)
5,Cc1ccc(-c2nc(/C=C3/C(=O)N(C)c4ccc(F)cc43)c3ccccn23)cc1,97.5% (inactive)
6,CCN(CC)CCSCCCNc1c2ccc(Cl)cc2nc2ccc(OC)cc12,-19.8% (active)
7,CN1CC[C@@H](c2c(O)cc(O)c3c(=O)cc(-c4ccccc4Cl)oc23)[C@@H](O)C1,-4.82% (active)
8,NC1=NC(=O)C(c2ccccc2)(c2ccccc2)S1,94.8% (inactive)
9,CCc1ccc2c(c1)N(CCO)C1=C(C(=O)OC1)C2c1ccccc1 (stereo not given),63.6% (inactive)
10,Cc1cccc2c(NCCN(C)C)c3cccc(C(=O)NCCN(C)C)c3nc12,-14.7% (active)
11,CCCN(CCC)CCC(O)c1cc2c(c3ccccc13)CCCC2 (stereo not given),75.3% (inactive)
12,COc1ccc2c(c1)/C(=C\c1c[nH]c3ccc(OC)cc13)C(=O)N2,14.7% (inactive)
13,Nc1ccn(C2CC(O)C(CO)O2)c(=O)n1 (stereo not given),92.7% (inactive)
14,COc1cccc(C2C3=C(COC3=O)N(CCO)c3cc(OC)ccc32)c1 (stereo not given),22.3% (inactive)
15,C=C(C(=O)c1ccccc1)C(NC(C)(C)C)c1ccccc1 (stereo not given),-17.7% (active)
